Assay results reported in publication PMC5540273 (PLoS ONE, 2017).

System: RAF1
Settings: concentration: 1 μM,replicates: in singlicate; n = 1
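Note: KINOMEscan kinase panel screen.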

Structure (SMILES)	%Inh
CC(C)c1nc(-c2cccc(NS(=O)(=O)c3ccccc3)c2)c(-c2ccnc(Nc3ccc4c(c3)CN(C)CC4)n2)s1 [GSK1649598]	87%
C[C@@H](Oc1cc(-n2cnc3cc(-c4cnn(C)c4)ccc32)sc1C(N)=O)c1ccccc1Cl [GSK580432]	13%
CCn1c(-c2nonc2N)nc2cncc(CNC3CCNCC3)c21.Cl [SB-747651]	97.5%
CN1CCN(CCCNc2nccc(-c3c(-c4ccc(F)cc4)nn4cc(C(N)=O)ccc34)n2)CC1 [GW622475]	35%
Cc1ccc(C(=O)Nc2ccc(Oc3ccc4nc(NC(=O)C5CC5)cn4c3)c(F)c2)c(=O)n1-c1ccccc1	82%
CC(=O)Nc1ccc(-c2cc3ncnc(SCC(=O)O)c3s2)cc1	14%
Cn1ccc2ncnc(Oc3ccc(NC(=O)Nc4ccnc(C(F)(F)F)c4)c(Cl)c3)c21	16%
NC(=O)c1ccc(-c2cc3ncnc(SCC(=O)O)c3s2)cc1	3%
CN(c1ccc2c(c1)nc(NCc1ccc(F)cc1)n2C)c1ccnc(Nc2ccc(CS(C)(=O)=O)cc2)n1.Cl [GW813244]	96.4%
FC(F)(F)c1cc(Br)cc(Nc2nccc(-c3cnn4ncccc34)n2)c1 [GW810578]	0%
Cn1ccc2ncnc(Oc3ccc(NC(=O)Nc4cccc(C(F)(F)F)c4)c(F)c3)c21	80%
CCCC(=O)Nc1n[nH]c2ncccc12 [SB-601436]	0%
CN(c1ccccc1CNc1nc(Nc2ccc3c(c2)CC(=O)N3)ncc1C(F)(F)F)S(C)(=O)=O	0%
COC(=O)c1cccc(NC(=O)NC2CCN(c3ccnc(Nc4cc(OC)c(OC)c(OC)c4)n3)C2)c1 (centres unmarked) [GSK1379767]	7%
Cc1n[nH]c2cc(Nc3ccnc(Nc4cccc(CN5CCOCC5)c4)n3)ccc12 [GW682569]	0%
O=C(Nc1cccc(C(F)(F)F)c1)c1cccc(Oc2ccc3nccn3n2)c1	75%
C[C@@H]1CNc2c(sc3ccc4nc(-c5ccc(O)cc5)ccc4c23)C(=O)N1	0%
O=C(Nc1n[nH]c2cc(-c3ccco3)ccc12)C1CC1 [SB-737447]	0%
Cn1cc(-c2cccc3c(N)c(C(N)=O)nnc23)cn1	0%

Structure (SMILES)	%Inh
OCCn1cc(-c2cnc3nnn(Cc4ccc5ncccc5c4)c3n2)cn1	0%
Cl.c1ccc(Oc2ccc(Nc3ccnc4cc(-c5ccc(CN6CCNCC6)o5)ccc34)cc2)nc1 [GW567142]	0%
CS(=O)c1ccc(-c2coc3ccc(-c4n[nH]c(=O)o4)cc23)cc1 (centres unmarked)	20%
CS(=O)(=O)Nc1ccc(-c2ccnc3[nH]ccc23)cc1 [GSK993273]	12%
COC(=O)Nc1nc2cc(Oc3ccc(NC(=O)Nc4cc(C(F)(F)F)ccc4Cl)cc3)ccc2[nH]1.Cl [GW697465]	89%
O=C(Nc1ccc(Oc2ccc3nc(NC(=O)C4CC4)cn3n2)c(F)c1)c1cccn(-c2ccccc2)c1=O	87%
CCNCC(Cc1ccccc1)NC(=O)c1cc(Br)c(-c2ccnc3[nH]ccc23)s1.Cl.Cl (centres unmarked) [GSK1383280]	2%
Cc1ccn2nc(-c3ccc(F)cc3)c(-c3ccncc3)c2c1.Cl [GW457859]	15%
C[C@@H]1CNc2c(sc3ccc4nc(-c5ccncc5)ccc4c23)C(=O)N1	0%
Nc1nccc(-c2ccc3c(N)n[nH]c3c2)n1 [GSK1034945]	17%
COC(=O)c1cccc(NC(=O)NC2CCN(c3ccnc(NCc4ccc(F)cc4)n3)CC2)c1 [GSK1379860]	15%
CC(=O)Nc1nc2cnc(Nc3cc(NC(=O)c4cccc(CC(C)(C)C#N)c4)ccc3C)nc2s1	99.5%
O=C1NCCc2[nH]c(-c3ccncc3)cc21	17%
COc1cccc(CNC(=O)NC2CCN(c3ccnc(Nc4cc(OC)c(OC)c(OC)c4)n3)C2)c1 (centres unmarked) [GSK1379765]	21%
NC(=O)Nc1sc(-c2ccc(F)cc2)cc1C(N)=O [GW789449]	43%
CS(=O)(=O)c1cccc(CNc2nc(Nc3ccc4c(c3)[C@@H]3C[C@@H]4CNC3=O)ncc2C(F)(F)F)c1	0%
O=c1[nH]cc(-c2ccc(O)cc2)c2sc(-c3ccncc3)cc12 [GSK1033723]	7%
CC(C(=O)NC1CCN(c2ccnc(Nc3ccc(F)cc3)n2)C1)c1ccc(Cl)cc1 (centres unmarked) [GSK1379713]	0%

System: RET
Settings: concentration: 1 μM,replicates: in singlicate; n = 1

Structure (SMILES)	%Inh
CC(C)c1nc(-c2cccc(NS(=O)(=O)c3ccccc3)c2)c(-c2ccnc(Nc3ccc4c(c3)CN(C)CC4)n2)s1 [GSK1649598]	95.4%
C[C@@H](Oc1cc(-n2cnc3cc(-c4cnn(C)c4)ccc32)sc1C(N)=O)c1ccccc1Cl [GSK580432]	90%
CCn1c(-c2nonc2N)nc2cncc(CNC3CCNCC3)c21.Cl [SB-747651]	5%
CN1CCN(CCCNc2nccc(-c3c(-c4ccc(F)cc4)nn4cc(C(N)=O)ccc34)n2)CC1 [GW622475]	38%
Cc1ccc(C(=O)Nc2ccc(Oc3ccc4nc(NC(=O)C5CC5)cn4c3)c(F)c2)c(=O)n1-c1ccccc1	100%
CC(=O)Nc1ccc(-c2cc3ncnc(SCC(=O)O)c3s2)cc1	15%
Cn1ccc2ncnc(Oc3ccc(NC(=O)Nc4ccnc(C(F)(F)F)c4)c(Cl)c3)c21	100%
NC(=O)c1ccc(-c2cc3ncnc(SCC(=O)O)c3s2)cc1	0%
CN(c1ccc2c(c1)nc(NCc1ccc(F)cc1)n2C)c1ccnc(Nc2ccc(CS(C)(=O)=O)cc2)n1.Cl [GW813244]	100%
FC(F)(F)c1cc(Br)cc(Nc2nccc(-c3cnn4ncccc34)n2)c1 [GW810578]	0%
Cn1ccc2ncnc(Oc3ccc(NC(=O)Nc4cccc(C(F)(F)F)c4)c(F)c3)c21	100%
CCCC(=O)Nc1n[nH]c2ncccc12 [SB-601436]	0%
CN(c1ccccc1CNc1nc(Nc2ccc3c(c2)CC(=O)N3)ncc1C(F)(F)F)S(C)(=O)=O	87%
COC(=O)c1cccc(NC(=O)NC2CCN(c3ccnc(Nc4cc(OC)c(OC)c(OC)c4)n3)C2)c1 (centres unmarked) [GSK1379767]	11%
Cc1n[nH]c2cc(Nc3ccnc(Nc4cccc(CN5CCOCC5)c4)n3)ccc12 [GW682569]	56%
O=C(Nc1cccc(C(F)(F)F)c1)c1cccc(Oc2ccc3nccn3n2)c1	69%
C[C@@H]1CNc2c(sc3ccc4nc(-c5ccc(O)cc5)ccc4c23)C(=O)N1	13%
O=C(Nc1n[nH]c2cc(-c3ccco3)ccc12)C1CC1 [SB-737447]	0%
Cn1cc(-c2cccc3c(N)c(C(N)=O)nnc23)cn1	12%

Structure (SMILES)	%Inh
OCCn1cc(-c2cnc3nnn(Cc4ccc5ncccc5c4)c3n2)cn1	0%
Cl.c1ccc(Oc2ccc(Nc3ccnc4cc(-c5ccc(CN6CCNCC6)o5)ccc34)cc2)nc1 [GW567142]	20%
CS(=O)c1ccc(-c2coc3ccc(-c4n[nH]c(=O)o4)cc23)cc1 (centres unmarked)	12%
CS(=O)(=O)Nc1ccc(-c2ccnc3[nH]ccc23)cc1 [GSK993273]	22%
COC(=O)Nc1nc2cc(Oc3ccc(NC(=O)Nc4cc(C(F)(F)F)ccc4Cl)cc3)ccc2[nH]1.Cl [GW697465]	100%
O=C(Nc1ccc(Oc2ccc3nc(NC(=O)C4CC4)cn3n2)c(F)c1)c1cccn(-c2ccccc2)c1=O	99.9%
CCNCC(Cc1ccccc1)NC(=O)c1cc(Br)c(-c2ccnc3[nH]ccc23)s1.Cl.Cl (centres unmarked) [GSK1383280]	75%
Cc1ccn2nc(-c3ccc(F)cc3)c(-c3ccncc3)c2c1.Cl [GW457859]	4%
C[C@@H]1CNc2c(sc3ccc4nc(-c5ccncc5)ccc4c23)C(=O)N1	14%
Nc1nccc(-c2ccc3c(N)n[nH]c3c2)n1 [GSK1034945]	9%
COC(=O)c1cccc(NC(=O)NC2CCN(c3ccnc(NCc4ccc(F)cc4)n3)CC2)c1 [GSK1379860]	9%
CC(=O)Nc1nc2cnc(Nc3cc(NC(=O)c4cccc(CC(C)(C)C#N)c4)ccc3C)nc2s1	99.7%
O=C1NCCc2[nH]c(-c3ccncc3)cc21	0%
COc1cccc(CNC(=O)NC2CCN(c3ccnc(Nc4cc(OC)c(OC)c(OC)c4)n3)C2)c1 (centres unmarked) [GSK1379765]	19%
NC(=O)Nc1sc(-c2ccc(F)cc2)cc1C(N)=O [GW789449]	55%
CS(=O)(=O)c1cccc(CNc2nc(Nc3ccc4c(c3)[C@@H]3C[C@@H]4CNC3=O)ncc2C(F)(F)F)c1	100%
O=c1[nH]cc(-c2ccc(O)cc2)c2sc(-c3ccncc3)cc12 [GSK1033723]	29%
CC(C(=O)NC1CCN(c2ccnc(Nc3ccc(F)cc3)n2)C1)c1ccc(Cl)cc1 (centres unmarked) [GSK1379713]	0%
